From PubChem BioAssay
The list is not random: actives were taken first. Their share in the collection is about 2.2%.
hiPSC survival = increases survival of single human iPS cells | AID 602274 | hiPSC single-cell survival, ATPlite luminescence; 100% = ROCK inhibitor wells, 0% = DMSO | survival enhancement, % at 20 µM | 360,000 compounds, 0.044% hits; in the data active = survival enhancement above about 18%;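 note: cells exposed to compounds for 16 hours before the ATP read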
Cardio protect = protects H9c2 cardiomyocytes from peroxide injury. H2O2 injury protection, ATPLite, 2 h. protection from H2O2 cell death, % at 20 µM. 360,000 compounds, 0.63% hits. AID 588492;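 active = compounds giving at least 50% protection of heart cells from peroxide-induced death in the single-dose screen, raw or plate-pattern-corrected value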;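 note: 0% = DMSO wells with peroxide and 100% = DMSO wells without peroxide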
Myeloid diff MLP = myeloid differentiation induction; calls only at 10 µM; AID 624256; ER-HoxA9 myeloid progenitors, lysozyme-GFP differentiation, flow cytometry; 360,000 compounds, 1% hits;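 active = normalized GFP-positive differentiation at or above the plate's own cutoff, the solvent-only control mean plus 3 SD; inconclusive = no clear call, values can overlap the other calls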;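 note: cells exposed to compound for four days before flow analysis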
MIN6 prolif = inducers of beta-cell replication in MIN6 cells. MIN6 cells proliferation, ATPlite luminescence, 48 h; cells starved in 0.2% serum; 100% = growth in 10% serum. proliferation, % at 10 µM. 330,000 compounds, 0.29% hits. AID 2380;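 active = compounds whose signal lies at least 3.5 SD above the mean of all wells on their plate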;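 note: 0% = DMSO-treated cells in low-serum medium and 100% = 10% serum control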
ABCB6 inh MLPCN = human ABCB6 transporter inhibition | Q9NP58 | K562-ABCB6 porphyrin accumulation, flow cytometry, 1 h; hits give low values | fluorescence ratio to DMSO, % at 10 µM | 360,000 compounds, 0.19% hits;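 active = fluorescence ratio to DMSO below 75%, the collection mean minus 3 SD; inconclusive = too few cells collected in the well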;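 note: signal is porphyrin accumulated inside mitochondria; 100% equals median channel fluorescence of DMSO control wells; lower ratio means ABCB6 inhibition with less porphyrin fluorescence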
* hit, by the source's call; i = inactive; u = inconclusive; x = not tested or not shown; + = active, no number.

SMILES	hiPSC survival	Cardio protect	Myeloid diff MLP	MIN6 prolif	ABCB6 inh MLPCN
COC(=O)C1=C(O)/C(=C\c2ccc(OCC(=O)Nc3ccc(OC)cc3)cc2)N=C1C	0	8	i	-1	103
CCOC(=O)CNS(=O)(=O)c1cc(-c2nnc(Nc3ccc4c(c3)OCO4)c3ccccc23)ccc1C	1	26	i	0	99
COc1ccc(Nc2nc(C(=O)N3CCc4ccccc4C3)cs2)cc1	1	1	i	-3	94
Cc1ccc(NC(=O)CCCc2nc3ccccc3c(=O)[nH]2)c(Cl)c1	0	63*	i	-3	98
O=C(N/N=C/c1cn(-c2ccccc2)nc1-c1cccnc1)c1ccccc1	2	61*	i	2	96
Cc1ccc([N+](=O)[O-])cc1N(CC(=O)NCC1CCCO1)S(C)(=O)=O (centres undefined)	-2	-12	i	0	93
Cc1oc(-c2ccccc2F)nc1CS(=O)(=O)CC(=O)N1CCN(Cc2ccccc2)CC1	2	-14	i	-5	91
C=CCOc1c(Br)cc(/C=C2\SC(=Nc3ccccc3)NC2=O)cc1OC	-1	-10	i	-5	101
CCc1ccc(NC(=O)Nc2cnccn2)cc1	0	-8	i	-1	102
CCN(CC)c1ccc(/C=C/C(=O)C2C(=O)C=C(C)OC2=O)cc1 (centres undefined)	-1	-10	+	-2	i
COC(=O)c1cccc2c1-c1ccccc1/C2=N/O	-2	-23	i	5.5*	96
O=C(CC(C(=O)c1ccccc1)c1ccccc1)c1ccccc1 (centres undefined)	-2	56*	i	x	91
CCOC(=O)c1c(COC(=O)c2ccco2)nc2ccccc2[n+]1[O-]	0	6	i	1	92
O=C(c1ccco1)N(Cc1ccccc1)Cc1ccccn1	0	-3	i	3	103
CC1(C)Cc2c(sc(NC(=O)c3ccc4ncsc4c3)c2C(N)=O)C(C)(C)N1	-1	-8	i	-6	91
Cc1nc(Nc2cccc(F)c2)c2oc3ccccc3c2n1	0	5	+	-2	504
CN(CCc1ccccn1)Cc1ccc(Cl)cc1Cl	-1	2	+	1	96
Cc1cccc(C)c1NC(=O)C1CCN(C(=O)c2cccs2)CC1	0	-1	i	1	95
CCOC(=O)N1CCC(NC(=O)CS(=O)(=O)Cc2nc(-c3ccccc3C)oc2C)CC1	1	-10	+	-2	92
COCCNC(=O)c1cccc(OC2CCN(Cc3ccc(C(C)C)cc3)CC2)c1	1	-9	i	-1	99
COC(=O)c1ccc(S(=O)(=O)NCc2ccc(S(N)(=O)=O)cc2)n1C	0	4	i	-3	96
CC(=O)c1cccc(CN2CCCC(C(=O)Nc3ccc(-c4ccco4)cc3)C2)c1 (centres undefined)	2	7	i	-4	98
O=S(=O)(N/N=C1/CC(c2ccccc2)Oc2ccccc21)c1ccccc1 (centres undefined)	1	-2	+	x	135
CCCC(c1nnnn1CCOC)N1CCN(C(=O)c2ccco2)CC1 (centres undefined)	3	1	i	-1	99
O=C(NCc1ccccc1C(F)(F)F)c1cccc2c1C(=O)c1ccc(N3CCC(N4CCCCC4)CC3)cc1S2(=O)=O	-2	-43	+	x	215
SMILES	hiPSC survival	Cardio protect	Myeloid diff MLP	MIN6 prolif	ABCB6 inh MLPCN
CC(O)CN(CC(C)O)c1ccc2c(c1)Cc1cc([N+](=O)[O-])ccc1-2 (centres undefined)	2	-4	+	x	181
COc1ccc(NC(=O)CSc2nnc(CN3CCOCC3)n2-c2ccccc2)cc1Cl	1	7	i	-2	98
O=C(c1ccccc1)c1ccc2nc(N3CCN(C(=O)c4ccco4)CC3)c3nncn3c2c1	0	84*	u	1	101
COc1ccc2c(c1)C(SCC(=O)NCCc1ccc(Cl)cc1)CC(C)(C)O2 (centres undefined)	0	3	+	-4	104
COc1ccc(/C=C/C(=O)NCc2cccnc2)cc1	5	-3	i	0	96
COc1cc2c(cc1OC)CN(CC(=O)Nc1ccccc1C#N)CC2	0	74*	i	1	90
NS(=O)(=O)c1ccc(CCNCC#Cc2ccccc2)cc1	0	-1	i	-3	99
Nc1ccc2nc(-c3cccs3)[nH]c2c1	0	66*	i	-3	102
COc1ccc(CCN(C)C(=O)CCNS(=O)(=O)c2ccccc2C(F)(F)F)cc1OC	0	-7	i	4	99
CC(OC(=O)c1ccccc1C(=O)N(C)c1ccccc1)C(=O)Nc1ccc(C(N)=O)cc1 (centres undefined)	0	3	i	-4	98
Cc1cccc(C)c1-n1c(C)nn(CCOc2ccccc2)c1=O	2	-1	+	1	103
COc1ccc(-n2cccc2/C=C/[N+](=O)[O-])cc1	-1	-4	i	0	107
CCc1nc(SCC(=O)c2ccc(Cl)s2)c2oc3ccccc3c2n1	-2	-10	i	-1	99
O=C(Cc1n[nH]c(=O)c2ccccc12)NCc1ccc(Cl)cc1	0	67*	i	-2	102
COc1cccc(C2CC(c3cccs3)=NN2C(=O)CSC2=NN3CCCC(=O)N=C3S2)c1OC (centres undefined)	1	33	+	-2	87
CCOc1ccc(S(=O)(=O)Nc2cccc(C(=O)N3CCN(c4ccc(OC)cc4)CC3)c2)cc1	21*	-12	i	-1	93
COc1cc(NC(=O)c2cc(-c3ccccc3)nc3c2cnn3C(C)C)cc(OC)c1OC	0	6	i	-6	94
O=C(O)c1cn(-c2ccc(F)cc2)c2cc(Cl)c(F)cc2c1=O	2	0	x	-4	101
Cc1ccc(NC(=O)/C(=C\c2cccc(Br)c2)NC(=O)c2ccco2)cc1	0	10	i	-1	103
O=C(COC(=O)Cc1n[nH]c(=O)c2ccccc12)NNC(=O)c1ccccc1	-1	50	i	-2	89
COc1ccc(OC)c(Nc2cc3ccccc3c(=O)[nH]2)c1	3	54*	i	-6	106
O=C(COc1ccc(F)cc1)N/N=C/c1cccc2cccnc12	0	54*	i	-5	100
COc1cc(/C=C2\SC(N)=NC2=O)ccc1OCC(=O)Nc1ccccc1C	0	54*	i	1	94
Nc1ccc(-c2c3ccc(=O)cc-3oc3cc(O)ccc23)cc1C(=O)O	0	-2	+	1	104
Cc1c(Cl)cccc1NC(=O)CNC(=O)CCCc1nc2ccccc2c(=O)[nH]1	1	34	i	4	95
Nc1nnc(-c2cccc([N+](=O)[O-])c2)s1	0	-1	i	4	102
